# Source: the supplement of paper PMC4466140
# What was measured:
# Test in all cases: SPOT peptide array binding signal intensity (averaged, normalized) (arbitrary units (background-subtracted, floor 0; scale differs between SH3 domains)); higher = stronger binding of the SH3 domain to the peptide
# CaNbp2 = molecular target: CaNbp2
# How it was run: (§1)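 Detection of bound protein relied on anti-GST antibody, an HRP anti-mouse secondary and luminol, with imaging and quantification in Genespotter. The bound protein was GST-fused SH3 domains from four yeast species, incubated at 10 μg/ml overnight at 4°C in TBS-based blocking buffer on cellulose membranes carrying synthetic 15-mer peptides with cysteines replaced by serines. Binding signal is normalized, background-subtracted spot intensity averaged over replicates, in arbitrary units that differ between domains.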
# CaRvs167 = molecular target: CaRvs167
# How it was run: as §1
# CaRvs167-3 = molecular target: CaRvs167-3
# How it was run: as §1
# CaSho1 = molecular target: CaSho1
# How it was run: as §1
# CaSla1-D1-D2 = molecular target: CaSla1-D1-D2
# How it was run: as §1
# CaSla1-D3 = molecular target: CaSla1-D3
# How it was run: as §1
# ScAbp1 = molecular target: ScAbp1
# How it was run: as §1
# ScBbc1 = molecular target: ScBbc1
# How it was run: as §1
# ScBem1-D1 = molecular target: ScBem1-D1
# How it was run: as §1
# ScBzz1-D1 = molecular target: ScBzz1-D1
# How it was run: as §1
# ScBzz1-D2 = molecular target: ScBzz1-D2
# How it was run: as §1
# ScCyk3 = molecular target: ScCyk3
# How it was run: as §1
# ScFus1 = molecular target: ScFus1
# How it was run: as §1
# ScHof1 = molecular target: ScHof1
# How it was run: as §1
# ScHse1 = molecular target: ScHse1
# How it was run: as §1
# ScLsb1 = molecular target: ScLsb1
# How it was run: as §1
# ScLsb2 = molecular target: ScLsb2
# How it was run: as §1
# ScLsb3 = molecular target: ScLsb3
# How it was run: as §1
# ScLsb4 = molecular target: ScLsb4
# How it was run: as §1
# ScMyo3 = molecular target: ScMyo3
# How it was run: as §1
# ScMyo5 = molecular target: ScMyo5
# How it was run: as §1
# ScNbp2 = molecular target: ScNbp2
# How it was run: as §1
# ScPex13 = molecular target: ScPex13
# How it was run: as §1
# ScRvs167 = molecular target: ScRvs167
# How it was run: as §1
# ScSho1 = molecular target: ScSho1
# How it was run: as §1
# ScSla1-D1-D2 = molecular target: ScSla1-D1-D2
# How it was run: as §1
# ScSla1-D3 = molecular target: ScSla1-D3
# How it was run: as §1
# SpAbp1-D1 = molecular target: SpAbp1-D1
# How it was run: as §1
# SpBbc1 = molecular target: SpBbc1
# How it was run: as §1
# SpBzz1-D1 = molecular target: SpBzz1-D1
# How it was run: as §1
# SpBzz1-D2 = molecular target: SpBzz1-D2
# How it was run: as §1
# SpCyk3 = molecular target: SpCyk3
# How it was run: as §1
# SpHof1 = molecular target: SpHof1
# How it was run: as §1
# SpHof1-2 = molecular target: SpHof1-2
# How it was run: as §1
# SpHof1-3 = molecular target: SpHof1-3
# How it was run: as §1
# SpHse1 = molecular target: SpHse1
# How it was run: as §1
# SpLsb1 = molecular target: SpLsb1
# How it was run: as §1
# SpLsb4 = molecular target: SpLsb4
# How it was run: as §1
# SpMyo1 = molecular target: SpMyo1
# How it was run: as §1
# SpNbp2 = molecular target: SpNbp2
# How it was run: as §1
# SpPex13 = molecular target: SpPex13
# How it was run: as §1
# SpRvs167 = molecular target: SpRvs167
# How it was run: as §1
# SpSla1-D1-D2 = molecular target: SpSla1-D1-D2
# How it was run: as §1
# SpSla1-D3 = molecular target: SpSla1-D3
# How it was run: as §1
binder,measurement,setting,value
SHRLWLYAAPKRPKT,SPOT peptide array binding signal intensity,CaNbp2,133
same,SPOT peptide array binding signal intensity,CaRvs167,14
same,SPOT peptide array binding signal intensity,CaRvs167-3,24.5
same,SPOT peptide array binding signal intensity,CaSho1,149
same,SPOT peptide array binding signal intensity,CaSla1-D1-D2,10.5
same,SPOT peptide array binding signal intensity,CaSla1-D3,17.8
same,SPOT peptide array binding signal intensity,ScAbp1,41
same,SPOT peptide array binding signal intensity,ScBbc1,7.75
same,SPOT peptide array binding signal intensity,ScBem1-D1,19
same,SPOT peptide array binding signal intensity,ScBzz1-D1,42
same,SPOT peptide array binding signal intensity,ScBzz1-D2,71
same,SPOT peptide array binding signal intensity,ScCyk3,20
same,SPOT peptide array binding signal intensity,ScFus1,260
same,SPOT peptide array binding signal intensity,ScHof1,3.25
same,SPOT peptide array binding signal intensity,ScHse1,404
same,SPOT peptide array binding signal intensity,ScLsb1,0.5
same,SPOT peptide array binding signal intensity,ScLsb2,3
same,SPOT peptide array binding signal intensity,ScLsb3,64
same,SPOT peptide array binding signal intensity,ScLsb4,≤ 0
same,SPOT peptide array binding signal intensity,ScMyo3,10
same,SPOT peptide array binding signal intensity,ScMyo5,18.5
same,SPOT peptide array binding signal intensity,ScNbp2,30
same,SPOT peptide array binding signal intensity,ScPex13,8.75
same,SPOT peptide array binding signal intensity,ScRvs167,18.3
same,SPOT peptide array binding signal intensity,ScSho1,309
same,SPOT peptide array binding signal intensity,ScSla1-D1-D2,32
same,SPOT peptide array binding signal intensity,ScSla1-D3,5
same,SPOT peptide array binding signal intensity,SpAbp1-D1,45
same,SPOT peptide array binding signal intensity,SpBbc1,5
same,SPOT peptide array binding signal intensity,SpBzz1-D1,171
same,SPOT peptide array binding signal intensity,SpBzz1-D2,0.5
same,SPOT peptide array binding signal intensity,SpCyk3,3
same,SPOT peptide array binding signal intensity,SpHof1,84
same,SPOT peptide array binding signal intensity,SpHof1-2,24.5
same,SPOT peptide array binding signal intensity,SpHof1-3,216
same,SPOT peptide array binding signal intensity,SpHse1,157
same,SPOT peptide array binding signal intensity,SpLsb1,35.5
same,SPOT peptide array binding signal intensity,SpLsb4,38.5
same,SPOT peptide array binding signal intensity,SpMyo1,7.5
same,SPOT peptide array binding signal intensity,SpNbp2,30
same,SPOT peptide array binding signal intensity,SpPex13,23
same,SPOT peptide array binding signal intensity,SpRvs167,7.33
same,SPOT peptide array binding signal intensity,SpSla1-D1-D2,3
same,SPOT peptide array binding signal intensity,SpSla1-D3,15
